Results from PubChem BioAssay (EPA / NIEHS).
Activity calls are given as the source filed them. Rule for the calls: active = hit-call score of the fitted dose curve at least 0.9, where 1 is the maximum; inactive = score below 0.9.

Assays:
[1] = IUF_NPC2c_oligodendrocyte_migration_120hr: Leibniz Research Institute for Environmental Medicine (IUF) 120-hour Neural Progenitor Cell Migration Assay for Oligodendrocyte Migration (NPC2c) (AID 2284297);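 note: O4-positive oligodendrocyte migration distance divided by radial glia migration distance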
Outline: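 hNPC spheres (GW 16-19 cortex), PDL/laminin, DMEM/F12 3:1 + 1% N2, 37C. Dosing day 0–5, half feed day 3, DMSO ≤0.1%. Fixed 120 h; O4 ICC + Hoechst, HCI. Readout: mean oligodendrocyte distance from sphere edge / radial glia distance.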

[2] = IUF_NPC2a_radial_glia_migration_120hr: Leibniz Research Institute for Environmental Medicine (IUF) 120-hour Neural Progenitor Cell Migration Assay for Radial Glia Migration (NPC2a) (AID 2284298)
Outline: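 Hoechst-stained nuclei imaged at 120 h; algorithm maps sphere core by densest nuclei, sets migration edge at density threshold, gives radial glia migration distance (um) per well vs DMSO. hNPC spheres (0.3 mm), PDL/laminin, DMEM/F12 3:1 + 1% N2.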

[3] = IUF_NPC2a_radial_glia_migration_72hr: Leibniz Research Institute for Environmental Medicine (IUF) 72-hour Neural Progenitor Cell Migration Assay for Radial Glia Migration (NPC2a) (AID 2284299)
Outline: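 Migration out of plated human neural progenitor spheres is scored at 72 h as the distance in um from the sphere core edge to the edge of the migration area. Values are the mean of four manual measurements per well, normalised to DMSO.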

[4] = IUF_NPC2b_neuronal_migration_120hr: Leibniz Research Institute for Environmental Medicine (IUF) 120-hour Neural Progenitor Cell Migration Assay for Neuron Migration (NPC2b) (AID 2284300)
Outline: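 hNPC spheres, PDL/laminin, DMEM:F12 3:1 + 1% N2, 37C/5% CO2; 7 concentrations + solvent control (DMSO ≤0.1%), 5 d exposure, half-feed day 3. Fix 120 h, TUBB3 ICC, HCI: mean neuron migration distance ÷ glia distance.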

[5] = IUF_NPC3_neuronal_differentiation_120hr: Leibniz Research Institute for Environmental Medicine (IUF) 120-hour Neuronal Differentiation Assay (NPC3) (AID 2284301)
Outline: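 Human fetal (GW 16-19) neural progenitor spheres (0.3 mm) plated on poly-D-lysine/laminin in N2 differentiation medium, exposed 120 h at 37C with half-medium renewal day 3; 7 concentrations. TUBB3+ cells as % of Hoechst nuclei, CNN-identified; DMSO baseline.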

[6] = IUF_NPC4_neurite_length_120hr: Leibniz Research Institute for Environmental Medicine (IUF) 120-hour Neuronal Morphology Assay for Neurite Length (NPC4) (AID 2284302)
Outline: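 Human fetal neural progenitor spheres (0.3 mm) plated on poly-D-lysine/laminin in N2 differentiation medium, exposed from day 0 for 120 h with half-medium refresh at day 3, 37C. Mean neurite length (um) of TUBB3-positive neurons from skeletonized immunostaining images; DMSO ≤0.1%.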

[7] = BSK_MyoF_SRB: Viability Assessment in the BioMAP Diversity Plus: MyoF Assay (AID 2284267); details: primary human lung fibroblasts;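 note: total protein by SRB absorbance in parallel cultures as cytotoxicity measure; cells assessed 24 h after compound addition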
Outline: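 Cytotoxicity in primary human lung fibroblasts is gauged by SRB total-protein staining 24 h after dosing, with DMSO as the negative control.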

[8] = read-out: Matrix Metallopeptidase 1 (MMP1), MMP1 (gene 4312); assay: BSK_MyoF_MMP1: BioMAP Diversity Plus: MyoF Assay for Matrix Metallopeptidase 1 (MMP1) Biomarker Activity (AID 2284268); details: primary human lung fibroblasts
Outline: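 Cells: human lung fibroblasts. Exposure: 24 h chemical dosing. Detection: ELISA for MMP1. Analysis: upward fitting against DMSO negative control.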

[9] = read-out: TIMP metallopeptidase inhibitor 1 (TIMP1), TIMP1 (gene 7076); assay: BSK_MyoF_TIMP1: BioMAP Diversity Plus: MyoF Assay for TIMP metallopeptidase inhibitor 1 (TIMP1) Biomarker Activity (AID 2284269); details: primary human lung fibroblasts
Outline: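 Fibroblasts from human lung are dosed with chemical, cultured 24 h, and assayed for TIMP-1 by ELISA. Increases over the DMSO baseline are scored, with SRB total-protein staining run in parallel for cytotoxicity.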

Measured: AC50

Cc1cc(C(F)(C(F)(F)F)C(F)(F)F)ccc1NC(=O)c1cccc(I)c1C(=O)NC(C)(C)CS(C)(=O)=O
not listed: [7] | [8] | [9]
inactive: all other assays above

CC(C=O)Cc1ccc2c(c1)OCO2 (centres undefined)
inactive: [7] | [8] | [9]

Cc1c([N+](=O)[O-])c(C)c([N+](=O)[O-])c(C(C)(C)C)c1[N+](=O)[O-]
active: [8] 20 µM
inactive: [7] | [9]

CCOC(=O)CCN(SN(C)C(=O)Oc1cccc2c1OC(C)(C)C2)C(C)C
inactive: [7] | [8] | [9]

CCOP(=O)(OCC)SCCSCC
inactive: [7] | [8] | [9]

OC(Cc1ccccc1Cl)(Cn1[nH]cnc1=S)C1(Cl)CC1 (centres undefined)
inactive: [8] | [9] | [1] | [4]
active: [7] 32.2 µM | [2] 43 µM | [3] 36 µM | [5] 17.5 µM | [6] 36.1 µM

CS(=O)(=O)c1ccc(C(=O)C2C(=O)CCCC2=O)c(Cl)c1COCC(F)(F)F
not listed: [7] | [8] | [9]
inactive: all other assays above

CCCCN(CCCC)C(=S)[S-].CCCCN(CCCC)C(=S)[S-].[Ni+2]
inactive: [7] | [8] | [9]

COCC(=O)N(c1c(C)cccc1C)[C@H](C)C(=O)OC
inactive: [7] | [8] | [9]

CC(C)(COCC1CO1)COCC1CO1 (centres undefined)
inactive: [7] | [8] | [9]

CNC(=O)CSP(=O)(OC)OC
not listed: [7] | [8] | [9]
inactive: all other assays above

CCOC(=O)C(SP(=S)(OC)OC)c1ccccc1 (centres undefined)
inactive: [7] | [8] | [9]

CCC(C)(C#N)N=NC(C)(C#N)CC (centres undefined)
inactive: [7] | [8] | [9]
